Measured values: PubChem BioAssay (NCATS)
Results filed as inconclusive are left out. Activity calls are given as the source filed them. Calls come from the whole dose curve; as a rule, active = well fitted curve in the direction sought with a large enough effect; inconclusive = small, poorly fitted or top-dose-only effect, or another doubt; inactive = no such curve, though single readings can be large; an effect the other way counts as inactive or inconclusive.

Legend:
[1] = qHTS of pediatric cancer cell lines to identify multiple opportunities for drug repurposing: Primary screen for TC32 cells (AID 1347089); note: nearly all actives have a fitted effect of over 60% in size
Summary of the method: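 A viability screen of TC32 cells was run over 48 h, with primary MIPE doses spanning 0.78 nM–46 µM and NPC doses 0.59 nM–46 µM. ATP luminescence (CellTiter-Glo) served as the read-out.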

[2] = qHTS of pediatric cancer cell lines to identify multiple opportunities for drug repurposing: Primary screen for DAOY cells (AID 1347090); note: nearly all actives have a fitted effect of over 55% in size
Summary of the method: (§1)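 Viability measured as metabolically active cells via CellTiter-Glo luminescence following 48 hours of compound exposure, 11-point dilutions in confirmatory testing. 500-1,000 cells/well plated 5 hours before dosing; controls were DMSO and 2.3 µM bortezomib.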

[3] = qHTS of pediatric cancer cell lines to identify multiple opportunities for drug repurposing: Primary screen for SJ-GBM2 cells (AID 1347091)
Summary of the method: as §1

[4] = qHTS of pediatric cancer cell lines to identify multiple opportunities for drug repurposing: Primary screen for A673 cells (AID 1347092); note: nearly all actives have a fitted effect of over 45% in size
Summary of the method: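 Titration-based qHTS on A673 cells: MIPE compounds spanned 11 points (0.78 nM to 46 µM final), NPC compounds 8 points (0.59 nM to 46 µM final). Viability after 48 h was measured by ATP luminescence.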

[5] = qHTS of pediatric cancer cell lines to identify multiple opportunities for drug repurposing: Primary screen for SK-N-MC cells (AID 1347093)
Summary of the method: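 Metabolically active cells were quantified by ATP-dependent luminescence (CellTiter-Glo, 15 min at room temperature) following 48 h treatment. Cells had been plated at 500-1,000 per well and settled for 5 h beforehand.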

[6] = qHTS of pediatric cancer cell lines to identify multiple opportunities for drug repurposing: Primary screen for BT-37 cells (AID 1347094)
Summary of the method: (§2)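 Plated cells (500-1,000 per well, growth media) were allowed to settle for 5 hours, treated with compound dilutions for 48 hours, then lysed with CellTiter-Glo for 15 min at room temperature before luminescence reading.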

[7] = qHTS of pediatric cancer cell lines to identify multiple opportunities for drug repurposing: Primary screen for NB-EBc1 cells (AID 1347095)
Summary of the method: as §2

[8] = qHTS of pediatric cancer cell lines to identify multiple opportunities for drug repurposing: Primary screen for Saos-2 cells (AID 1347097); note: nearly all actives have a fitted effect of over 40% in size
Summary of the method: as §2

[9] = qHTS of pediatric cancer cell lines to identify multiple opportunities for drug repurposing: Primary screen for U-2 OS cells (AID 1347096); note: nearly all actives have a fitted effect of over 50% in size
Summary of the method: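 Viability after 48 h compound treatment at 37C, 500-1,000 cells/well, read as ATP luminescence with CellTiter-Glo. Primary screens used 11-point (MIPE, 0.78 nM-46 µM) or 8-point (NPC, 0.59 nM-46 µM) final concentrations; follow-up screens used 11-point dilutions.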

Measured: Potency
Potency is the fitted concentration of half-maximal effect.

CC(C)c1cnn2c(NCc3ccccc3)cc(N[C@@H](CO)[C@H](O)CO)nc12
active: [1] 1470 nM | [2] 372 nM | [3] 166 nM | [4] 118 nM | [5] 296 nM | [6] 306 nM | [7] 187 nM | [8] 296 nM

C[C@@]12O[C@@H](C[C@]1(O)CO)n1c3ccccc3c3c4c(c5c6ccccc6n2c5c31)CNC4=O
active: [1] 1860 nM | [2] 4690 nM | [3] 235 nM | [4] 743 nM | [5] 37.2 nM | [6] 4850 nM | [7] 1180 nM | [8] 3320 nM

C#Cc1cccc(Nc2ncnc3cc(OC)c(OCCCCCCC(=O)NO)cc23)c1
active: [1] 5230 nM | [2] 59 nM | [3] 118 nM | [4] 9.3 nM | [5] 11.8 nM | [6] 611 nM | [9] 1480 nM

Nc1ccc(S(=O)(=O)Nc2ncccn2)cc1
active: [5] 23500 nM
inactive: [1] | [2] | [3] | [4] | [6] | [7] | [9] | [8]

CC1(C)OC2=C(C(=O)c3ccccc3C2=O)[C@H](NCc2ccccc2)[C@H]1O
active: [1] 18600 nM | [2] 5900 nM | [3] 7430 nM | [4] 469 nM | [5] 1480 nM | [6] 8630 nM | [7] 2350 nM | [9] 9350 nM | [8] 5900 nM

O=C(CCCCCCNC(=O)c1cnc(N(c2ccccc2)c2ccccc2)nc1)NO
active: [1] 18600 nM | [2] 18700 nM | [3] 5260 nM | [4] 9350 nM | [5] 2960 nM | [6] 15300 nM | [7] 4180 nM | [8] 11800 nM
inactive: [9]

O=c1[nH]nc(Sc2ncc([N+](=O)[O-])s2)n1-c1ccc2c(c1)OCCO2
inactive: [1]
active: [2] 9350 nM | [3] 9350 nM | [4] 3720 nM | [5] 9350 nM | [6] 21700 nM | [9] 11800 nM | [8] 10500 nM

Cc1cn(-c2cc(NC(=O)c3ccc(C)c(Nc4nccc(-c5cccnc5)n4)c3)cc(C(F)(F)F)c2)cn1
inactive: [1] | [2] | [4] | [5] | [6] | [9] | [8]
active: [3] 18700 nM | [7] 23500 nM

O=C(c1cncc(Br)c1)N1CCC(N2CCCC2)CC1
inactive: [1] | [2] | [3] | [4] | [5] | [6] | [9] | [8]

CCS(=O)(=O)c1cccc(-c2cc(C(=O)NC3CCN(C)CC3)c(C)c3[nH]c4ncc(C)cc4c23)c1
active: [1] 415 nM | [2] 14800 nM | [3] 526 nM | [4] 743 nM | [5] 187 nM | [6] 3060 nM | [7] 16600 nM | [9] 14800 nM | [8] 935 nM

Nc1ncnc2c1c(-c1cnc3[nH]ccc3c1)nn2C1CCCC1
active: [1] 5870 nM | [2] 3720 nM | [3] 132 nM | [4] 1870 nM | [5] 66.2 nM | [6] 1720 nM | [7] 469 nM | [9] 2350 nM | [8] 935 nM

CC(C)(O)c1cc2nc(-c3cnc(N)nc3)nc(N3CCOCC3)c2s1
active: [1] 466 nM | [2] 148 nM | [3] 235 nM | [4] 372 nM | [5] 11.8 nM | [6] 769 nM | [7] 93.5 nM | [8] 235 nM

CCCCc1nc2cc(C=CC(=O)NO)ccc2n1CCN(CC)CC
active: [1] 5870 nM | [2] 3720 nM | [3] 469 nM | [4] 118 nM | [5] 29.6 nM | [6] 48.5 nM | [7] 590 nM | [9] 743 nM | [8] 29.6 nM

CN(c1ncccc1CNc1nc(Nc2ccc3c(c2)CC(=O)N3)ncc1C(F)(F)F)S(C)(=O)=O
active: [1] 13100 nM | [2] 18700 nM | [3] 3320 nM | [4] 4690 nM | [5] 2960 nM | [6] 9680 nM
inactive: [9]

CC[C@@H]1C(=O)N(C)c2cnc(Nc3ccc(C(=O)NC4CCC(N5CCN(CC6CC6)CC5)CC4)cc3OC)nc2N1C(C)C (stereo partly specified)
active: [1] 370 nM | [2] 74.3 nM | [3] 74.3 nM | [4] 93.5 nM | [5] 148 nM | [6] 2430 nM | [7] 332 nM | [9] 11800 nM | [8] 526 nM
